A selection: hits, their analogues and other compounds. The true share with any hit is near 1.7%.
RXFP1 antag: qHTS Assay for Antagonists of the Relaxin Receptor RXFP1; hit rate 0.59% among 350,000; AID 1259400, 2018; Relaxin receptor 1 (Homo sapiens), Q9HBX9; HEK293-RXFP1, relaxin-stimulated cAMP HTRF, 30 min; active compounds read low; activity change, negative = inhibition, % at 57.5 µM;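 active = activity change of -60% or lower, but not beyond a set lower limit; inconclusive = change between -60% and -40%, or beyond the set limit; inactive = change above -40%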
Target sequence (Q9HBX9 whole entry, looked up): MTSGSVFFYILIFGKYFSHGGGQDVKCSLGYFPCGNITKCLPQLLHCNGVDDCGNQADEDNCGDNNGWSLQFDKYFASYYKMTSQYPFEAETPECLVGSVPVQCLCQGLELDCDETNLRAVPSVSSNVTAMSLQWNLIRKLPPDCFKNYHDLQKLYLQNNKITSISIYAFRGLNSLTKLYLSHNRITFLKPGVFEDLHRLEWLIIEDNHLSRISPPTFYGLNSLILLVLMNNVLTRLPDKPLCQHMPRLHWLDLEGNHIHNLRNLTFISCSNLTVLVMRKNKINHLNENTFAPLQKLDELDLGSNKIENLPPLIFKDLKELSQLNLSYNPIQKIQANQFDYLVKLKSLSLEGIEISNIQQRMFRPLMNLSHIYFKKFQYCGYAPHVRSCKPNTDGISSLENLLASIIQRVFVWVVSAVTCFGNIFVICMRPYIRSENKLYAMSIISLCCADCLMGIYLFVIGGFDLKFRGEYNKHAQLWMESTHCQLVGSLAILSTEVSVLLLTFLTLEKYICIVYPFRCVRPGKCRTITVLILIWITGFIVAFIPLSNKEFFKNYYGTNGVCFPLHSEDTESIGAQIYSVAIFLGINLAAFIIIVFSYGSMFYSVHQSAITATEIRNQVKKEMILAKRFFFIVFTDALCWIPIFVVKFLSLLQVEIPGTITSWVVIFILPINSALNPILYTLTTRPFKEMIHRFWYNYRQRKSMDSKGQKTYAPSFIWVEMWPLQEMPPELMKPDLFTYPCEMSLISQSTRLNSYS
RXFP1 ag: qHTS Assay for Agonists of the Relaxin Receptor RXFP1 | Relaxin receptor 1 (Homo sapiens), Q9HBX9 | HEK293T-RXFP1 cAMP TR-FRET, 30 min; response scale: percent of porcine relaxin response, buffer zero | Potency, µM (doses to about 57.5 µM), hits mostly activators | hit rate 0.3% among 370,000 | AID 2676, 2010; active = well fitted activation curve with a large enough effect; inconclusive = small, poorly fitted or top-dose-only effect; note: nearly all actives have a fitted effect of over 60% in size
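cAMP rise read by TR-FRET after 30 min, 37C compound exposure (up to 58 uM) in RXFP1-transfected HEK293 cells with Ro 20174 present. EC50 from Hill-equation fits, with 29 nM porcine relaxin as 100% and buffer as basal.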
KCNH2 WT inh: qHTS for Inhibitors of KCHN2 3.1: Wildtype qHTS | Voltage-gated inwardly rectifying potassium channel KCNH2 (Homo sapiens), Q12809 | U2OS, BacMam KCNH2, thallium flux FluxOr; active compounds read low | activity change, % at 1.84 µM | hit rate 0.37% among 340,000 | AID 720551, 2013;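 active = maximum activity change below -70%; inconclusive = maximum activity change between -70% and -50%; inactive = maximum activity change above -50%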
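U2OS cells transduced with wild-type KCNH2 virus are loaded with FluxOr dye for 45 min, and thallium flux is measured in kinetic reads before and after stimulation buffer. Rate constants are normalized to DMSO controls.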
KCNH2 3.1 inh: qHTS for Inhibitors of KCHN2 3.1: Mutant qHTS; hit rate 0.95% among 340,000; U2OS KCNH2 3.1, thallium flux FluxOr; active compounds read low; activity change, % (tested at about 1.8 µM); Potassium voltage-gated channel subfamily H member 2, brain isoform KCNH2 3.1 (human);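 active = maximum activity change below -70%; inconclusive = maximum activity change from -70% to -50%; inactive = maximum activity change above -50%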;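 note: thallium influx rate constant from kinetic fluorescence after stimulation buffer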
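Steps: virus added to U2OS suspension (4 h, RT, dark); medium with 10% FBS added, cells plated, 37 C overnight; FluxOr/Red40 loading buffer 45 min RT; stimulation buffer, 2 min kinetic read; rate constant normalized.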
Akt phos inh: HTS Assay for Inhibitors of Akt Phophorylation: Primary Screen | Neuro2A IGF-stimulated pAkt S473 HTRF, 20 min; active compounds read low | activity change, % for hits at 50 µM | hit rate 0.32% among 360,000 | AID 651550, 2012; in the data active = activity change below about -80%; inconclusive = mostly about -51% to -80%
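Neuro2A cells (4,500/well, DMEM with 0.5% FBS) were treated with compound at a single 50 µM final concentration, stimulated with 6 nM IGF for 20 min at 37 °C, and lysed. Phospho-Akt Ser473 was read by HTRF as 665/615 ratio ×10^4.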
A number is an active result; n = inactive; u = inconclusive; x = not tested or not shown; ! = not confirmed by another sample.

SMILES	RXFP1 antag	RXFP1 ag	KCNH2 WT inh	KCNH2 3.1 inh	Akt phos inh
COc1ccc(CC(C)NCCC(c2ccccc2)c2ccccc2)cc1 (stereo not given)	n	n	-96	-101	n
O=C1C=CC(=O)C2C1C1(Cl)C(Cl)=C(Cl)C2(Cl)C1(Cl)Cl (stereo not given)	-95	x	n	n	n
Fc1ccc(CNC2CN3CCC2CC3)cc1 (stereo not given)	n	n	n	n	n
COc1cc(CN2C(=O)NC(=O)C3(Cc4cc(C)ccc4N(C)C3)C2=O)cc(OC)c1 (stereo not given)	n	n	n	n	n
COc1ccc(N2C(=O)/C(=C/C=C/c3ccccc3[N+](=O)[O-])C(=O)NC2=S)cc1	-77	n	n	n	n
CN1CCCC(C(=O)c2ccccc2)C1 (stereo not given)	n	n	n	n	n
O=C1NC(=O)N(c2ccc(Cl)cc2)C(=O)/C1=C/c1coc2ccc(O)cc2c1=O	n	n	n	n	n
OCC1CO1 (stereo not given)	x	n	n	n	n
COc1ccc(CN(CCc2c[nH]c3ccccc23)Cc2ccc(OC)cc2)cc1	n	x	n	-106	n
NC(=O)c1ccc(OCCC(O)N2CC=C(c3ccc(F)cc3)CC2)cc1 (stereo not given)	x	n	n	-73	n
COc1ccccc1C1SCC(=O)Nc2c1c(C)nn2-c1cccc(C)c1 (stereo not given)	n	n	x	x	x
COc1cccc(C(=O)C2CCCN(Cc3ccc(F)cc3)C2)c1 (stereo not given)	n	n	n	n	n
COc1cc(OC)c(OC)cc1/C=C1/C(=O)NC(=O)N(Cc2ccccc2)C1=O	-64	n	n	n	n
CCCC(=O)NC(Oc1ccccc1Cl)C(Cl)(Cl)Cl (stereo not given)	n	n	n	n	n
O=C(CN1CCCCC1)NCC(=O)Nc1ccc(Br)cc1C(=O)c1ccccc1	n	n	n	-78	n
C=CCN1C(=O)NC(=O)/C(=C\c2ccc(-c3ccccc3[N+](=O)[O-])o2)C1=O	-101	n	n	n	n
CCOc1ccc(-c2cc(C)[n+](CCc3ccc(OC)c(OC)c3)c(-c3ccc(OCC)cc3)c2)cc1	-84	n	n	n	n
CN1CCc2nc3ccc(F)cc3c(C(N)=O)c2C1	n	n	n	n	-99%
Cc1ccc(C(=O)O)cc1N=Nc1c(O)[nH]c(=O)[nH]c1=O	n	n	n	n	n
O=C1OCc2cc(N=Nc3c(O)[nH]c(=O)[nH]c3=O)ccc21	n	10µM	n	n	n
CC[n+]1c(-c2ccccc2)c2cc(N)ccc2c2ccc(N)cc21	-85!	x	n	n	n
COc1ccc(CN2CCCC(C(=O)c3ccc(Cl)cc3)C2)c(O)c1 (stereo not given)	n	n	n	-72	n
O=C(c1ccccc1)c1ccc(N=Nc2c(O)[nH]c(=O)[nH]c2=O)cc1	n	n	x	n	n
COC(=O)C1=C(c2ccc(C(C)=O)cc2)C[C@@H]2CC[C@H]1N2C(=O)N1CCC(O)(c2ccc(Cl)cc2)CC1	x	n	-115	-88	n
CCOC(=O)c1c(/N=C/C2C(=O)NC(=O)NC2=O)sc2c1CCC2	n	n	n	n	n
SMILES	RXFP1 antag	RXFP1 ag	KCNH2 WT inh	KCNH2 3.1 inh	Akt phos inh
O=C1C2C3CCC(O3)C2C(=O)N1c1cccc(F)c1 (stereo not given)	n	x	n	n	n
CCCOC(=O)c1c(N)n(Cc2cccs2)c2nc3ccccc3nc12	n	n	n	n	-115%
CCOC(=O)[C@]12Cc3cc(C)ccc3[C@H]1N(Cc1ccccc1)C(=O)c1ccccc12	x	x	n	-72	n
C=CCN1C(=O)NC(=O)/C(=C/c2cc3c4c(c2)CCCN4CCC3)C1=O	n	n	n	n	n
Cc1ccc(Cn2nnnc2CN2CCC(n3nnc4cc(C(F)(F)F)ccc43)CC2)cc1	n	n	u	-93	n
O=C(NCC1=C(c2cccc3ccccc23)C[C@@H]2CC[C@H]1N2Cc1ccco1)c1cccs1	n	x	u	-109	n
CCOC(=O)c1c(NC(NC(=O)CF)C(Cl)(Cl)Cl)sc2c1CCCC2 (stereo not given)	-61	n	n	n	n
Oc1cc(Cl)ccc1Oc1ccc(Cl)cc1Cl	-77!	x	n	n	n
COc1ccccc1N1CCN(Cc2ccc(Br)cc2)CC1	n	n	n	-76	n
Nc1c(C(=O)OC2CCCCC2)c2nc3ccccc3nc2n1CC1CCCO1 (stereo not given)	-62	n	n	n	n
CCN(c1ccc(C(O)(C(=O)OC)C(F)(F)F)cc1)S(=O)(=O)c1ccccc1 (stereo not given)	n	n	n	n	-125%
COC(=O)C1=C(c2ccc(C(C)=O)cc2)C[C@@H]2CC[C@H]1N2C(=O)N1CCC(C)CC1	x	n	n	n	n
C=CCn1c(O)c(C(C)=NCCN2CCOCC2)c(=O)[nH]c1=O	n	n	n	n	n
CS(=O)(=O)c1ccc(C2=C(CNC(=O)c3cccs3)[C@H]3CC[C@@H](C2)N3CCOc2ccccc2)cc1	n	x	-103	-94	n
OC(COCc1ccc(Cl)cc1)CN1CC=C(c2ccccc2)CC1 (stereo not given)	-61!	n	u	-112	n
CCOc1ccc(-c2cc(C)[n+](CCO)c(-c3ccc(OCC)cc3)c2)cc1	n	n	n	n	n
O=C(O)COc1ccc(Cl)cc1Cl	n	x	n	n	n
CN(CC(=O)Nc1ccccc1-c1ccccc1)C1CCCCC1	n	n	n	n	n
Cc1nc2cc(F)ccc2n1C1CCN(Cc2nnnn2CCc2ccccc2)CC1	n	n	n	n	n
CCN(C(=O)CN1CC=C(c2ccccc2)CC1)c1c(N)n(Cc2ccccc2)c(=O)[nH]c1=O	-61	n	n	n	n
COc1ccccc1N1CCN(Cc2ccccc2Cl)CC1	n	n	n	n	n
O=C(CN1CCN(CCO)CC1)Nc1ccc(Cl)cc1C(=O)c1ccccc1	n	n	n	-87	n
Brc1ccc2[nH]cc(/C=N/N3CCCCC3)c2c1	n	n	n	n	n
CCOC(=O)[C@]12Cc3cc(OC)ccc3[C@H]1N(Cc1ccccc1)C(=O)c1ccccc12	x	x	n	n	n
CCN1C(=O)C(=C2C=C(C)N(Cc3ccco3)C(C)=C2)C(=O)N(CC)C1=S	n	28µM	n	n	n
